Assay results from PubChem BioAssay (NCI).
About 83,000 compounds went through this panel and 20% of them were active in at least one assay; those are over-represented in the sample as a whole.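 The endpoint reported here, percent growth, reads 100 for growth as untreated, 0 for no net growth and -100 for all cells dead.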 The source made the active and inactive calls. The calls were made as follows: active = growth percent below 10; inactive = the rest.

Legend:
Assay in all cases: NCI-60 one-dose screen, 48 h (100 = growth as untreated, 0 = no growth, -100 = all killed)
Conditions in all cases: 10 µM unless noted
NCI-H23 lung = tested on: NCI-H23 lung
NCI-H226 lung = tested on: NCI-H226 lung
NCI-H322M lung = tested on: NCI-H322M lung
HOP-62 NSCLC = tested on: HOP-62 NSCLC
NCI-H460 lung = tested on: NCI-H460 lung
HOP-92 NSCLC = tested on: HOP-92 NSCLC
NCI-H522 lung = tested on: NCI-H522 lung
A549/ATCC NSCLC = tested on: A549/ATCC NSCLC
786-0 renal = tested on: 786-0 renal
COLO 205 colon = tested on: COLO 205 colon
DU-145 prostate = tested on: DU-145 prostate
K-562 leukemia = tested on: K-562 leukemia
MALME-3M melanoma = tested on: MALME-3M melanoma
MDA-MB-231 breast = tested on: MDA-MB-231 breast
RXF 393 renal = tested on: RXF 393 renal
SF-268 CNS = tested on: SF-268 CNS
SF-295 CNS = tested on: SF-295 CNS
SF-539 CNS = tested on: SF-539 CNS
UACC-257 melanoma = tested on: UACC-257 melanoma

Measured: growth

O=C(CSc1nc2ccc([N+](=O)[O-])cc2[nH]1)Nc1ccc(F)c(Cl)c1
inactive: NCI-H322M lung 37.1% | HOP-62 NSCLC 35% | NCI-H460 lung 11.1% | A549/ATCC NSCLC 23.4% | 786-0 renal 21.9% | COLO 205 colon 24.7% | DU-145 prostate 32.2% | K-562 leukemia 11.9% | MDA-MB-231 breast 30.8% | RXF 393 renal 29.7% | SF-268 CNS 23.8% | SF-295 CNS 18.1% | SF-539 CNS 35% | UACC-257 melanoma 10.5%
active: NCI-H23 lung -7.69% | NCI-H226 lung 7.74% | HOP-92 NSCLC -36.9% | NCI-H522 lung -3.92% | MALME-3M melanoma -5.67%

Cc1cc(C)c(O)c(CNCCCCCCNCc2cc(C)cc(C)c2O)c1
inactive: NCI-H23 lung 56% | NCI-H226 lung 81.6% | HOP-62 NSCLC 17.6% | HOP-92 NSCLC 12.1% | A549/ATCC NSCLC 32% | 786-0 renal 54.5% | SF-268 CNS 23.9%
active: NCI-H322M lung -12.6% | NCI-H460 lung -62.6% | NCI-H522 lung -13% | COLO 205 colon -72.8% | DU-145 prostate 7.45% | K-562 leukemia -63% | MALME-3M melanoma -81.9% | MDA-MB-231 breast -44% | RXF 393 renal -2.77% | SF-295 CNS -83.6% | SF-539 CNS -85.3% | UACC-257 melanoma -80.6%

C[C@H]1[C@H](C)CC[C@]2(COC(=O)CCC(=O)O)CC[C@]3(C)C(=CC[C@@H]4[C@@]5(C)CCCNC(C)(C)[C@@H]5CC[C@]43C)[C@H]12
inactive: NCI-H23 lung 62.8% [100 µM] | NCI-H226 lung 76.3% [100 µM] | NCI-H322M lung 86.8% [100 µM] | HOP-62 NSCLC 49.1% [100 µM] | NCI-H460 lung 66.8% [100 µM] | NCI-H522 lung 53.5% [100 µM] | A549/ATCC NSCLC 70.9% [100 µM] | 786-0 renal 55.6% [100 µM] | COLO 205 colon 69.1% [100 µM] | DU-145 prostate 79.8% [100 µM] | K-562 leukemia 48.9% [100 µM] | MALME-3M melanoma 77.1% [100 µM] | MDA-MB-231 breast 45.1% [100 µM] | RXF 393 renal 53% [100 µM] | SF-268 CNS 62.5% [100 µM] | SF-295 CNS 59.1% [100 µM] | SF-539 CNS 50.9% [100 µM] | UACC-257 melanoma 78.5% [100 µM]
active: HOP-92 NSCLC -7.31% [100 µM]

Cc1ccc(NC(=S)/N=c2/n(-c3ccccc3)nc3n2CCN3C2=NCCN2)cc1
inactive: NCI-H23 lung 104% | NCI-H226 lung 92.3% | NCI-H322M lung 103% | HOP-62 NSCLC 92.7% | NCI-H460 lung 104% | HOP-92 NSCLC 75.3% | NCI-H522 lung 96.7% | A549/ATCC NSCLC 106% | 786-0 renal 53.5% | COLO 205 colon 106% | DU-145 prostate 111% | K-562 leukemia 121% | MALME-3M melanoma 113% | MDA-MB-231 breast 92.9% | RXF 393 renal 101% | SF-268 CNS 109% | SF-295 CNS 99.3% | SF-539 CNS 102% | UACC-257 melanoma 109%

Cc1ccc(C2=C/C(=C/c3ccc(Br)cc3)C(=O)N2CCc2ccc(S(N)(=O)=O)cc2)cc1
inactive: NCI-H23 lung 100% | NCI-H226 lung 97% | NCI-H322M lung 90.6% | HOP-62 NSCLC 96.1% | NCI-H460 lung 100% | HOP-92 NSCLC 89.9% | NCI-H522 lung 89% | A549/ATCC NSCLC 96% | 786-0 renal 97.1% | COLO 205 colon 115% | DU-145 prostate 104% | K-562 leukemia 88.6% | MALME-3M melanoma 93.4% | MDA-MB-231 breast 90.4% | RXF 393 renal 90% | SF-268 CNS 87.6% | SF-295 CNS 101% | SF-539 CNS 97.4% | UACC-257 melanoma 101%

CC(C)OC(=O)Nc1cc(F)ccc1F
inactive: NCI-H23 lung 92.9% | NCI-H226 lung 90.9% | NCI-H322M lung 90.8% | HOP-62 NSCLC 101% | NCI-H460 lung 106% | HOP-92 NSCLC 99.6% | NCI-H522 lung 99.8% | A549/ATCC NSCLC 99.7% | 786-0 renal 103% | COLO 205 colon 105% | DU-145 prostate 110% | K-562 leukemia 97.4% | MALME-3M melanoma 92.7% | MDA-MB-231 breast 97% | RXF 393 renal 106% | SF-268 CNS 103% | SF-295 CNS 97.5% | SF-539 CNS 92.1% | UACC-257 melanoma 96.9%

CCOc1ccccc1/C=N\Nc1ccc(S(=O)(=O)c2ccc(N/N=C/c3ccccc3OCC)cc2)cc1
inactive: NCI-H23 lung 95.7% | NCI-H226 lung 79.5% | NCI-H322M lung 92.1% | HOP-62 NSCLC 93% | NCI-H460 lung 98.6% | HOP-92 NSCLC 88.9% | NCI-H522 lung 95.2% | A549/ATCC NSCLC 96.7% | 786-0 renal 103% | COLO 205 colon 114% | DU-145 prostate 109% | K-562 leukemia 87.9% | MALME-3M melanoma 98% | MDA-MB-231 breast 87.8% | RXF 393 renal 112% | SF-268 CNS 88.3% | SF-295 CNS 92.9% | SF-539 CNS 90.8% | UACC-257 melanoma 100%

COc1ncc(-c2ccc3nc(N)n(-c4ccccc4C(F)(F)F)c(=O)c3c2)cc1S(=O)(=O)Nc1ccc(F)cc1F
active: NCI-H322M lung -11.6% | COLO 205 colon -66.2% | MDA-MB-231 breast -11% | SF-539 CNS 6.32%
inactive: NCI-H23 lung 30.6% | NCI-H226 lung 88.9% | HOP-62 NSCLC 82.4% | NCI-H460 lung 28.1% | HOP-92 NSCLC 25.3% | NCI-H522 lung 46.8% | A549/ATCC NSCLC 29% | 786-0 renal 33.7% | DU-145 prostate 32.3% | K-562 leukemia 61.5% | MALME-3M melanoma 76.2% | RXF 393 renal 10.6% | SF-268 CNS 46.1% | SF-295 CNS 33.4% | UACC-257 melanoma 82.5%
